Growth data for seven compounds are collected here from PubChem BioAssay (NCI).

About 83,000 compounds went through this panel and 20% of them were active in at least one assay; those are over-represented in the sample as a whole.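 Growth was measured after 48 h exposure to one concentration of compound in 96-well plates. Values under 10 count as active.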 Values without a mark were called inactive. Active and inactive are the calls of the source.

Experiment in all cases: NCI-60 one-dose screen, 48 h (100 = growth as untreated, 0 = no growth, -100 = all killed)
Holding throughout (conditions): 10 µM unless noted

Assay [1] concerns DU-145 prostate.
Assay [2] has as its system K-562 leukemia.
For assay [3], the system named is MALME-3M melanoma.
Assay [4] relates to MDA-MB-231 breast.
For assay [5], the system named is RXF 393 renal.
In assay [6] the test system is SF-268 CNS.
Assay [7] concerns SF-295 CNS.
Assay [8] relates to SF-539 CNS.
Assay [9] concerns UACC-257 melanoma.
For assay [10], the system named is M14 melanoma.
Assay [11] relates to HCT-15 colon.
Assay [12] concerns HT29 colon.
In assay [13] the test system is SNB-75 CNS.
Assay [14] relates to U251 CNS.
Assay [15] concerns PC-3 prostate.
Assay [16] relates to SK-MEL-5 melanoma.
The test system of assay [17] is UACC-62 melanoma.
For assay [18], the system named is LOX IMVI melanoma.
Assay [19] concerns SK-MEL-28 melanoma.
Assay [20] has as its system SNB-19 CNS.

`O=C(N/N=C\c1ccccc1S(=O)(=O)O)N/N=C/c1ccccc1S(=O)(=O)O`: the growth was 106% in [1]; 97.9% in [2]; 105% in assay [3]; 102% in assay [4]; 112% in assay [5]; 102% in assay [6]. The growth in [7] was 101%; in assay [8], 111%; in assay [9] it was 93.2%; in assay [10], 102%; in [11], 104%; in [12] it was 105%. Besides, the growth in [13] is 95.5%; in assay [14] it was 99.9%; in assay [15] it was 96.3%; in [16], 106%; in [17], 98.1%; in assay [18] it was 102%. In addition, the growth in [19] is 101%.

Regarding `COc1ccc(C#Cc2ccc(=O)oc2-c2cc(OC)c(OC)c(OC)c2)cc1O`, the growth in assay [1] was 58.5%; in [2], 16.8%; in [3], 38.8%; in assay [4], 59.9%; in assay [5], 57.8%; in assay [6], 69.7%. The growth is 23.5% in [7]; 47.6% in [8]; 53% in assay [9]; 33.9% in [10]; 30.7% in [11]; 33.9% in assay [12]. In addition, the growth in [13] was 40.1%; in assay [14], 39.7%; in assay [15], 40.6%; in assay [16], 24.5%; in assay [17], 44%; in assay [18] it was 41.4%. The growth in [19] was 59%.

As to `[2H]C([2H])([2H])Oc1ccc(F)cc1/C=C/C(=O)/C=C(O)/C=C/c1cc(F)ccc1OC([2H])([2H])[2H]`, the growth was 95.3% in [1]; 84% in [2]; 104% in [3]; 108% in assay [4]; 103% in assay [5]; 89.8% in [6]. For the same compound, the growth was 103% in assay [7]; 107% in assay [8]; 89.6% in [9]; 85.1% in assay [10]; 79.9% in assay [11]; 98.8% in assay [12]. For the same compound, the growth in [13] was 94.9%; in assay [14], 76.8%; in assay [15] it was 93.1%; in assay [16], 92.8%; in assay [17], 80.6%; in assay [18] it was 85.1%. Besides, the growth in [19] is 116%.

As for `O=C1c2ccccc2C(=O)c2c1cc1c(c2[N+](=O)[O-])OCO1`, the growth in assay [1] was 17.8%; in assay [2], 10.5%; in assay [3], 85%; in assay [4], 11.3%; in assay [5], -63.5% (active); in assay [6], 5.31% (active). Moreover, the growth in [7] is 10.6%; in assay [8], 21.3%; in [9], 82.3%; in assay [10] it was 73.5%; in assay [11], 13.7%; in assay [12], 32.5%. Further, the growth in [13] is -13.4% (active); in [14], -13.3% (active); in [15], -3.71% (active); in assay [16] it was 80%; in assay [17], 15.2%; in [18], 2.79% (active). The growth in [19] was 103%.

In the case of `Cc1c2cccnc2c(C)c2c1c1cc(CO)ccc1n2C`, the growth is 25.3% in [1]; 9.28% (active) in assay [2]; 16.8% in assay [3]; 19.9% in [4]; 30.2% in assay [5]; 28.8% in [6]. Besides, the growth in assay [7] is 24.7%; in [8] it was 23.2%; in [9], -1.38% (active); in assay [10] it was 29.8%; in assay [11] it was 18.7%; in [12], 16%. Further, the growth in [13] was 45.5%; in assay [20], 21.1%; in assay [14], 14%; in [16], 30.6%; in assay [17], -16.6% (active); in [18] it was 8.95% (active). The growth in [19] is 30.6%.

In the case of `CNCc1cccc2c1OCCOCCOCCNS(=O)(=O)c1ccc(cc1)-c1cnc(N)c(n1)C(=O)N2`, the growth is 21.1% in assay [1]; 9.35% (active) in assay [2]; 29.9% in assay [3]; 30.4% in assay [4]; -11.5% (active) in [5]; 35.7% in assay [6]. Further, the growth in assay [7] is 70.3%; in assay [8] it was 7.45% (active); in [9], 61.3%; in assay [10], 26%; in [12] it was 12.4%; in assay [13] it was 65.4%. In addition, the growth in [20] is 18.2%; in [14], 14.1%; in assay [15], 20.1%; in assay [16], 77%; in assay [17], 23.2%; in assay [18], 2.85% (active). In addition, in [19], the growth was 51%.

As for `O=C(NNc1cnccn1)c1nc2cc(F)ccc2n2cccc12`, the growth in assay [1] was 25.7%; in assay [2], 10.8%; in [3], 11%; in [4], 27.5%; in assay [5], 9.53% (active); in assay [6] it was 26%. In addition, the growth in assay [7] is 12.9%; in assay [8], 5.57% (active); in assay [9], -9.5% (active); in [10] it was 5.33% (active); in assay [12] it was 27.9%; in [13], 41.1%. The growth in [20] was 26.2%; in [14], 14%; in assay [15], 29.4%; in assay [16], -48.2% (active); in [17], -21.1% (active); in assay [18] it was -53.5% (active). Further, the growth in assay [19] was 21%.
